# Measurements reported in PubChem BioAssay (Tox21).
# “And” between values parts separate entries of the source, which are not always exact repeats. Equal entries are not always repeated. Inconclusive results are not listed. Entries that show only a call come without a potency. More than one record can exist for a structure, and the calls need not agree. The source made the active and inactive calls. Unless noted, the call rests on the fitted dose curve.
# Legend:
# [1] = Nuclear factor erythroid 2-related factor 2/antioxidant responsive element (Nrf2/ARE) small molecule agonists: qHTS cell viability counter screen in human keratinocytes (AID 1919968; active means well fitted curve in the direction sought with a large enough effect in the repeat runs; an effect the other way counts as inactive or inconclusive; further: nearly all actives have a fitted effect of over 55% in size; further: potency means the concentration at half of the fitted maximal effect)
# Procedure, shortened: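 KeratinoSens HaCaT cells, 1,500/well, preincubated 5 h, then exposed to compounds in DMSO for 23 h at 37 C/5% CO2. Viability read as CellTiter-Fluor fluorescence after 1 h, in the same wells as the ARE-luciferase read.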
# [2] = molecular target: Gonadotropin-releasing hormone receptor (Homo sapiens) (UniProt P30968); assay: Human gonadotropin-releasing hormone receptor (GnRHR) small molecule agonists, calcium flux assay in GnRHR-HEK293 cells (AID 1920063); further: nearly all actives have a fitted effect of over 35% in size
# Procedure, shortened: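 HEK293 cells stably expressing human GnRHR were dye-loaded for 1 h at 37 C. Compound was added in agonist mode and fluorescence (Ex/Em 480/540) recorded kinetically for 3 min. Fifteen concentrations, triplicates.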
# [3] = molecular target: KiSS-1 receptor (Homo sapiens) (UniProt Q969F8); assay: Human kisspeptin (KISS1R) small molecule agonists, calcium flux assay in KISS1R-HEK293 cells (AID 1920064; active means well fitted curve in the direction sought with a large enough effect in the repeat runs; an effect the other way counts as inactive or inconclusive)
# Procedure, shortened: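 HEK293 cells stably expressing human KISS1R were loaded with calcium dye for 1 h at 37 C, then given compound; fluorescence (Ex/Em 480/540) was read kinetically for 3 min. Fifteen concentrations, triplicate.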
# [4] = G protein-coupled receptor (GPCR) small molecule agonists, calcium flux assay: HEK293 wild type cell line counter screen (AID 1920065)
# Procedure, shortened: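 Wild-type HEK293 cells plated 18 h, loaded with calcium dye 1 h at 37 C, then compounds added in agonist mode (ATP as positive control). Kinetic fluorescence Ex/Em 480/540 recorded 3 min at 1 sec intervals; 15 concentrations, triplicate.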
# [5] = p53 small molecule agonists, cell-based qHTS assay with human liver microsomes (AID 1963577);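 further: p53 response element beta-lactamase reporter cells with liver microsomes plus NADPH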
# Procedure, shortened: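 HLM-supplemented p53RE-bla reporter assay: 16 h compound exposure at 37 C, microsomes and NADPH each 0.5 mg/mL final, read by fluorescence intensity.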
# [6] = p53 small molecule agonists, cell-based qHTS assay with rat liver microsomes (AID 1963578)
# Procedure, shortened: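 Quantitative HTS of the Tox21 10K library: p53RE-bla cells, rat liver microsomes plus NADPH at 0.5 mg/mL final each, 16 h at 37 C, beta-lactamase fluorescence detection.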
# [7] = p53 small molecule agonists, cell-based qHTS assay: qHTS cell viability counter screen (AID 1963581); further: nearly all actives have a fitted effect of over 45% in size
# Procedure, shortened: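 p53RE-bla HCT-116 cells, compounds added 5 h after plating and incubated 16 h at 37 C. Cytotoxicity measured in the same wells as intracellular ATP by CellTiter-Glo luminescence after 30 min at room temperature.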
# [8] = p53 small molecule agonists, cell-based qHTS assay (AID 1963582; active means well fitted activation curve with a large enough effect in the signal ratio in the repeat runs, not every such curve was filed as active; the % refers to the signal ratio)
# Procedure, shortened: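 p53RE-bla reporter cells, compounds added in DMSO after 5 h plating, incubated 16 h at 37 C. Beta-lactamase read via 2 h room-temperature LiveBLAzer B/G FRET substrate, fluorescence intensity.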
# [9] = molecular target: 5-hydroxytryptamine receptor 2A (Homo sapiens) (UniProt P28223); assay: 5-hydroxytryptamine receptor 2A (HTR2A) small molecule antagonists, cell-based qHTS assay (AID 1963586); further: nearly all actives have a fitted effect of over 45% in size
# Procedure, shortened: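 Antagonist-mode intracellular calcium assay: DOI (4 nM) added after 5 min compound pre-incubation at room temperature to dye-loaded HTR2A-CHO cells. Fluorescence followed for 3 min, sampled every second.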
# [10] = molecular target: 5-hydroxytryptamine receptor 2A (Homo sapiens) (UniProt P28223); assay: 5-hydroxytryptamine receptor 2A (HTR2A) small molecule agonists, cell-based qHTS assay (AID 1963587); further: nearly all actives have a fitted effect of over 30% in size
# Procedure, shortened: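 HTR2A-CHO cells, plated 18 h at 37 C/5% CO2, dye-loaded 1 h at 37 C; compounds in DMSO added by pin tool (agonist mode). Intracellular calcium flux read as kinetic fluorescence on FDSS over 2 min at 1 s intervals.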
# [11] = molecular target: Muscarinic acetylcholine receptor M1 (Homo sapiens) (UniProt P11229); assay: Cholinergic receptor muscarinic 1 (CHRM1) small molecule antagonists, cell-based qHTS assay (AID 1963588); further: nearly all actives have a fitted effect of over 40% in size
# Procedure, shortened: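 CHRM1-CHO calcium-flux assay, antagonist mode. Cells were seeded 18 h, dye-loaded 1 h at 37 C and given compound for 5 min at RT, then acetylcholine was added at 50nM. FDSS fluorescence was read 3 min; 15 concentrations, three runs.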
# [12] = molecular target: Muscarinic acetylcholine receptor M1 (Homo sapiens) (UniProt P11229); assay: Cholinergic receptor muscarinic 1 (CHRM1) small molecule agonists, cell-based qHTS assay (AID 1963589); further: nearly all actives have a fitted effect of over 35% in size
# Procedure, shortened: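 CHO cells stably expressing human CHRM1 were loaded with calcium dye for 1 h at 37 C, then compound was added in agonist mode. Intracellular calcium fluorescence was followed kinetically at 1 s intervals. Fifteen concentrations were tested in three independent runs.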
# [13] = cAMP Responsive Elements (CRE) small molecule agonists, cell-based qHTS assay (AID 1963590)
# Procedure, shortened: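 CRE-bla HEK 293T cells, 2,000/well in DMEM with 10% dialyzed FBS and 25 mM HEPES, pre-incubated 18 h at 37 C, then exposed to compound 3 h at 37 C. Beta-lactamase reporter read with LiveBLAzer B/G FRET substrate after 2 h at room temperature.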
# [14] = cAMP Responsive Elements (CRE) small molecule antagonists, cell-based qHTS assay (AID 1963591; active means well fitted inhibition curve with a large enough effect in the signal ratio in the repeat runs, not every such curve was filed as active; the % refers to the signal ratio)
# Procedure, shortened: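 CRE-bla HEK293T cells plated 18 h, then given compound plus NKH477 at 0.25 uM final for 3 h at 37C. Beta-lactamase reporter read with LiveBLAzer B/G FRET substrate after 2 h at room temperature.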
# [15] = molecular target: Beta-2 adrenergic receptor (Homo sapiens) (UniProt P07550); assay: Adrenergic beta2 receptor (ADRB2) small molecule antagonists, cell-based qHTS assay (AID 1963592); further: series mostly up to about 92 µM; nearly all actives have a fitted effect of over 50% in size
# Procedure, shortened: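 Cells (CHO, stable ADRB2 overexpression) incubated 18-20hr at 37C; compounds added from DMSO; agonist mix (1nM isoproterenol, 100uM IBMX, 25uM Ro-20-1724) added; 0.5hr RT; d2-cAMP and anti-cAMP-cryptate added; 1hr RT; 665/615 nm read.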
# [16] = molecular target: Beta-2 adrenergic receptor (Homo sapiens) (UniProt P07550); assay: Adrenergic beta2 receptor (ADRB2) small molecule agonists, cell-based qHTS assay (AID 1963593);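 further: CHO cells stably overexpressing human ADRB2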
# Procedure, shortened: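 CHO cells stably over-expressing ADRB2 were plated overnight at 37C, then dosed with compounds plus a stimulation mix containing 100uM IBMX and 25uM Ro-20-1724 for 0.5hr at room temperature. cAMP was measured by HTRF competition, 1hr.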
# [17] = molecular target: D(2) dopamine receptor (Homo sapiens) (UniProt P14416); assay: Dopamine D2 receptor (DRD2) small molecule agonists, cell-based qHTS assay (AID 1963594); further: nearly all actives have a fitted effect of over 35% in size
# Procedure, shortened: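 HEK293 cells stably expressing DRD2 were cultured 24 h at 37 C, then given Ro20-1724 (0.1 mM final) and compounds for 10 min at room temperature. NKH477 (200nM) was then added for 30 min. cAMP was read by HTRF.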
# [18] = molecular target: D(2) dopamine receptor (Homo sapiens) (UniProt P14416); assay: Dopamine D2 receptor (DRD2) small molecule antagonists, cell-based qHTS assay (AID 1963595; active means well fitted inhibition curve with a large enough effect in the signal ratio in the repeat runs, with a control signal flat; the % refers to the signal ratio)
# Procedure, shortened: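 Human DRD2 antagonist qHTS measuring cAMP by HTRF. The cells are exposed to compound for 10 min, then to NKH477 (200 nM) and quinpirole (12 nM) for 30 min at RT, with Ro20-1724 (0.1 mM) present throughout.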
# [19] = p53 small molecule agonists, cell-based qHTS assay with human liver microsomes: qHTS cell viability counter screen (AID 1963579); further: nearly all actives have a fitted effect of over 45% in size
# Procedure, shortened: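 Viability of p53RE-bla cells is measured as CellTiter-Glo luminescence following a 16 h, 37 C incubation with compound, liver microsomes from human donors and NADPH.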
# [20] = p53 small molecule agonists, cell-based qHTS assay with rat liver microsomes: qHTS cell viability counter screen (AID 1963580); further: nearly all actives have a fitted effect of over 45% in size
# Procedure, shortened: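 p53RE-bla HCT-116 cells (4,000/well) rested 5 h at 37 C, then given Tox21 compounds in DMSO with rat liver microsomes (0.5 mg/mL final) plus NADPH (0.5 mg/mL final) for 16 h at 37 C. Viability read by CellTiter-Glo luminescence after 30 min at room temperature.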
# Sequence of D(2) dopamine receptor (Homo sapiens) (P14416 whole entry, looked up): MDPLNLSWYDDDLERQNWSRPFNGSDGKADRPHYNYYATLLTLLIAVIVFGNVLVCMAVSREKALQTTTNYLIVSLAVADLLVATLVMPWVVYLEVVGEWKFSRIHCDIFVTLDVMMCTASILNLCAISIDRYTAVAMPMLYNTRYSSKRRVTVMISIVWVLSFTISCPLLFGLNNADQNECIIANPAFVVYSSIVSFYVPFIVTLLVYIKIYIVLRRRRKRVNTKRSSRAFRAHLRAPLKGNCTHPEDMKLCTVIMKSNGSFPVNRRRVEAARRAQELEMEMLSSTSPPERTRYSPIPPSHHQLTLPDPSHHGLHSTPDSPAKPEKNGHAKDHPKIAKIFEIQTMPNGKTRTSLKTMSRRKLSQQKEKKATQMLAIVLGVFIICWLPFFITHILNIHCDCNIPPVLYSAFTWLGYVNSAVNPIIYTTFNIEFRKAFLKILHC
# Sequence of Muscarinic acetylcholine receptor M1 (Homo sapiens) (P11229 whole entry, looked up): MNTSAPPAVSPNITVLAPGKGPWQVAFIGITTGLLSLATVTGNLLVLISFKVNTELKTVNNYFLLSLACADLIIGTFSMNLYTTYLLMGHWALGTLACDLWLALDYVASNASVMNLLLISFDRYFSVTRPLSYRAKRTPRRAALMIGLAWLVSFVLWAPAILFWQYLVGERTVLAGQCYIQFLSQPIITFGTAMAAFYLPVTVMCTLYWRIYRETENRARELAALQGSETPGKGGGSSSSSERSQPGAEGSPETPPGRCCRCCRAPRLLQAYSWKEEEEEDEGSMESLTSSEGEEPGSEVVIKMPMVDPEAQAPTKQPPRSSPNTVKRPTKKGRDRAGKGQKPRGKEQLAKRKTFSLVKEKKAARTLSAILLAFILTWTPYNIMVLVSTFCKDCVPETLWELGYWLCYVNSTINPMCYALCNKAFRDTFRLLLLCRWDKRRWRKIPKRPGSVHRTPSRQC
# Sequence of KiSS-1 receptor (Homo sapiens) (Q969F8 whole entry, looked up): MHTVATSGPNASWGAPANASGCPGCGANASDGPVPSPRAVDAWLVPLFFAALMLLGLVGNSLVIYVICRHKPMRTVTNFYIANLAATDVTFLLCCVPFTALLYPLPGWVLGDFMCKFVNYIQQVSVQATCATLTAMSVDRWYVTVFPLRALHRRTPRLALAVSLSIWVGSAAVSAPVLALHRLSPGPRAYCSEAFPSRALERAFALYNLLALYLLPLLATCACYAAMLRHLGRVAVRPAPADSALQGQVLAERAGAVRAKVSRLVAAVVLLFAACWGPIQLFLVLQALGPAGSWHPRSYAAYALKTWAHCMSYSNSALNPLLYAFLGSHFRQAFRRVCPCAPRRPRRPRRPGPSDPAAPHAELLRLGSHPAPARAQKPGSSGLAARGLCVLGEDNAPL
# Sequence of Beta-2 adrenergic receptor (Homo sapiens) (P07550 whole entry, looked up): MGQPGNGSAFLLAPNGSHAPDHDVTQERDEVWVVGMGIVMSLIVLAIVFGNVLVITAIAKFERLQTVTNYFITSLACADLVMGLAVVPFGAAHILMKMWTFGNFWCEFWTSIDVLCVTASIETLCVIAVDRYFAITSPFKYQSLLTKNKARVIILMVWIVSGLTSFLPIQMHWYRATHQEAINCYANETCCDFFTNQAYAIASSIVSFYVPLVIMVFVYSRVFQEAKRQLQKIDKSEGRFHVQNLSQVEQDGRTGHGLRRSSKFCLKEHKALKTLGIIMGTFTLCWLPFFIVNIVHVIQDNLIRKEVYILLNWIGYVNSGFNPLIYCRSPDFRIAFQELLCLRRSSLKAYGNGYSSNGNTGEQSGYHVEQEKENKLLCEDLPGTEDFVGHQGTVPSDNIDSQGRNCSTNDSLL
# Sequence of 5-hydroxytryptamine receptor 2A (Homo sapiens) (P28223 whole entry, looked up): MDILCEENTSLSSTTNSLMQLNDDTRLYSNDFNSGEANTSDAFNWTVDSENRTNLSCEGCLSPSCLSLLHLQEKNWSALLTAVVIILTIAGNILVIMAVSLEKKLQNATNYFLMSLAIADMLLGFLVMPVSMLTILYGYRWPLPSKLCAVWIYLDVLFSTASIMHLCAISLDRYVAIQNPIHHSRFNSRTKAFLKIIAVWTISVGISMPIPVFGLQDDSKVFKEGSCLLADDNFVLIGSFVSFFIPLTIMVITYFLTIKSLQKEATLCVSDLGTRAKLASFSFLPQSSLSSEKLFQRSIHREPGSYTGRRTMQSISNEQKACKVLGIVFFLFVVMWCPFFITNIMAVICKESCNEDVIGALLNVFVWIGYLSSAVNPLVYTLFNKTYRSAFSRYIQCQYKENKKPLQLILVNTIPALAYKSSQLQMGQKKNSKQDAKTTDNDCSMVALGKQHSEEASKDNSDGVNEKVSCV
# Sequence of Gonadotropin-releasing hormone receptor (Homo sapiens) (P30968 whole entry, looked up): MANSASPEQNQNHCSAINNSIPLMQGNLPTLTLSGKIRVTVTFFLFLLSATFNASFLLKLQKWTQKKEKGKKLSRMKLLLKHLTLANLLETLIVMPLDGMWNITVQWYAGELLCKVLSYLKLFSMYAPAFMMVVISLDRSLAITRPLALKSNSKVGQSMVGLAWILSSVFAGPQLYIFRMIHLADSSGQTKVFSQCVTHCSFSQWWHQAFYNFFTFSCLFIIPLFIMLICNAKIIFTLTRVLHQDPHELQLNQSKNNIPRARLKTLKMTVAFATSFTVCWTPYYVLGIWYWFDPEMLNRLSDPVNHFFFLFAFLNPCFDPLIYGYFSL
Compound,Potency [1],Potency [2],Potency [3],Potency [4],Potency [5],Potency [6],Potency [7],Potency [8],Potency [9],Potency [10],Potency [11],Potency [12],Potency [13],Potency [14],Potency [15],Potency [16],Potency [17],Potency [18],Potency [19],Potency [20]
Nc1ccccc1,inactive,inactive,inactive,inactive,inactive,inactive,inactive,inactive,inactive,inactive,inactive,inactive,inactive,inactive,inactive,inactive,inactive,inactive,,
CCC(C)c1cc([N+](=O)[O-])cc([N+](=O)[O-])c1O (stereo not drawn),inactive and 17.2 µM (active),inactive,inactive,inactive,inactive,inactive,,inactive,inactive,inactive,inactive,inactive,inactive,inactive,inactive,,inactive,inactive,inactive,inactive
CC[N+](CC)(CC)CC,inactive,inactive,inactive,inactive,,,inactive,,inactive,inactive,inactive,inactive,inactive,inactive,inactive,inactive,inactive,inactive,inactive,inactive
COC[C@@H](NC(C)=O)C(=O)NCc1ccccc1,inactive,inactive,inactive,inactive,inactive,inactive,,inactive,inactive,inactive,inactive,inactive,inactive,inactive,inactive,inactive,inactive,inactive,inactive,inactive
S=c1[nH]c2ccccc2[nH]1,inactive,inactive,inactive,inactive,inactive,inactive,inactive,inactive,inactive,inactive,inactive,,inactive,inactive,inactive,,inactive,inactive,inactive,
CC(C#N)CCC#N (stereo not drawn),inactive,inactive,inactive,inactive,,inactive,inactive,,inactive,inactive,inactive,inactive,inactive,inactive,,inactive,inactive,inactive,inactive,inactive
CC(C)=C[C@@H]1[C@@H](C(=O)OCc2coc(Cc3ccccc3)c2)C1(C)C,inactive,inactive,inactive,inactive,,,inactive,,inactive,inactive,inactive,inactive,inactive,,inactive,inactive,inactive,inactive,inactive,inactive
CC(C)(c1ccc(OCC2CO2)cc1)c1ccc(OCC2CO2)cc1 (stereo not drawn),49.2 µM (active),inactive,inactive,inactive,inactive,inactive,,,inactive,inactive,inactive,inactive,inactive,,inactive,,inactive,inactive,inactive,inactive
